Our source for the inhibition values is PubChem BioAssay AID485346 (Sanford-Burnham Center for Chemical Genomics, 2010).

About 10,000 (3%) of roughly 330,000 compounds were called active. The list comes from a sample in which actives are over-represented; it also holds similar structures and randomly drawn compounds. Values without a mark were called inactive.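 How the source made its calls: active means inhibition of at least 50% at 8 µM in the primary screen; inactive means the rest.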

The target in this experiment is Protein Mdm4 (Homo sapiens) + E3 ubiquitin-protein ligase Mdm2 (Homo sapiens) (UniProt O15151+Q00987). As to the kind of experiment: disruptors of Mdm2/MdmX RING complex – cell-based, luminescence, split luciferase, SaOS-2, uHTS, primary screen (AID 485346). To be noted: SaOS-2 split-luciferase Mdm2/MdmX complementation, at 8 µM, stronger effect = higher value.
Protein Mdm4 (Homo sapiens) + E3 ubiquitin-protein ligase Mdm2 (Homo sapiens), sequence (O15151 whole entry, looked up): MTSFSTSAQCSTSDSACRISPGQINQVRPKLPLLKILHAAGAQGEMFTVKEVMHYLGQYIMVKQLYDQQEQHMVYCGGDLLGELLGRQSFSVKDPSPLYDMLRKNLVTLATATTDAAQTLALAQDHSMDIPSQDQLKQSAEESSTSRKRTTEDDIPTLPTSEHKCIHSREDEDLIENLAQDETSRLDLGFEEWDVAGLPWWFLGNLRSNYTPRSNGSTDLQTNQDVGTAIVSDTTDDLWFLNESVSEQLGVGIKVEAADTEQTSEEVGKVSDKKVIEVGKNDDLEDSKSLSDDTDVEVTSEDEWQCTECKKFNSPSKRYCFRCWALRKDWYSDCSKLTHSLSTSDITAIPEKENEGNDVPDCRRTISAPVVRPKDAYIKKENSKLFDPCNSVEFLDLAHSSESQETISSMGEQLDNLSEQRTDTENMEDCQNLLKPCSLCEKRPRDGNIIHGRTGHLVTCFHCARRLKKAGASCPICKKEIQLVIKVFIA
Protein Mdm4 (Homo sapiens) + E3 ubiquitin-protein ligase Mdm2 (Homo sapiens), sequence (Q00987 whole entry, looked up): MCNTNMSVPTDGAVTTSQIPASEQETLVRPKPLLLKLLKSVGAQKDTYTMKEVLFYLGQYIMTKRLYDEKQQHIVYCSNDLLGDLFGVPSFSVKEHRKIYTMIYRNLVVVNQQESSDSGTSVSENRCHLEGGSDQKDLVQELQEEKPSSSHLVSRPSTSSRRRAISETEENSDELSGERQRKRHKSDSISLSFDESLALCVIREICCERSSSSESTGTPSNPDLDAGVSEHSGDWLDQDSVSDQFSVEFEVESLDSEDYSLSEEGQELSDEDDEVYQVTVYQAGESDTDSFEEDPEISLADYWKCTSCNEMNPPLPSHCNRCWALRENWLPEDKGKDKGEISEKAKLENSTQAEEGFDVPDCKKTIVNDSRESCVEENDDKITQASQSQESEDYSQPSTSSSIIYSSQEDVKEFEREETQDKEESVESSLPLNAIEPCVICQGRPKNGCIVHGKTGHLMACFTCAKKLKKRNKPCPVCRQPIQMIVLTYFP
With `CC(C)(C)n1ncc2c(=O)n(Cc3c(Cl)cccc3Br)cnc21`, the inhibition is 10.5%. The value for `CC(C)N1CCc2c(sc(NC(=O)Cc3ccccc3)c2C#N)C1` was -40.8%. As to `CC(=O)N1CCc2c(sc(NC(=O)CCS(=O)(=O)c3ccccc3)c2C#N)C1`, the inhibition was 86.2% (active).

Turning to `CCOC(=O)C1=C(NC(=S)NC(=O)c2ccccc2)c2ccccc2CC1(C)C`, the inhibition was 51.4% (active). In the case of `COC(=O)C1=C(Nc2ccc(OC)cc2)C=C(C)C(C(=O)OC)C1c1ccc(C)cc1` (stereo not given) it was 19.4%; in that of `COc1ccc(CNc2ncnc3ccccc23)cc1`, 21.5%.

In the case of `CCN(CC)S(=O)(=O)c1cc(C(=O)Nc2cc(S(=O)(=O)N3CCOCC3)ccc2N2CCCC2)ccc1F`, the inhibition is 26.3%.

For the compound `Cc1ccc(CNC(=O)C2CCN(S(=O)(=O)c3ccc4nc5c(c(C(=O)O)c4c3)CC(C)CC5)CC2)cc1` (stereo not given), the inhibition is 6.94%. The value for `CCOc1ccc(-c2cc(C(=O)N/N=C/c3ccc(O)cc3)c3ccccc3n2)cc1` was 76.9% (active). In the case of `CCOC(=O)c1ccc(NC(=O)c2cc(=O)[nH]c3ccccc23)cc1` it was 23%. In the case of `Cc1cc(Nc2cc(N3CCN(C)CC3)nc(Sc3ccc(NC(=O)C4CC4)cc3)n2)n[nH]1` it was 88.2% (active). With `Cc1cccc(C(=O)OC(C)C(=O)NC2CCCc3ccccc32)c1O` (stereo not given), the inhibition was 28.3%. On to `Cc1cc(C)c(S(=O)(=O)N(C)CC(=O)NCC2CCCO2)c(C)c1` (stereo not given), for which the inhibition is 0.089%.

On to `O=C(c1nnc(-c2ccc(Cl)cc2)o1)C1CCCC1`, for which the inhibition was -34.3%. As for `CC(=O)NCC(=O)NC1CCCc2c1cnn2-c1ccccc1F` (stereo not given), the inhibition was -11.2%. As for `Cc1ccc(C(=O)NCC(=O)NCc2cc(=O)n(C)c(=O)n2C)cc1`, the inhibition was -0.269%. In the case of `CNC1(c2nnnn2-c2c(C)cccc2C)CCOC(C)(C)C1` (stereo not given) it was 1.22%; in that of `Brc1c(CSc2nncc3ccccc23)nc2ccccn12`, 21.7%; in that of `O=C(N[C@@H](Cc1ccccc1)C(=O)OCc1ccccc1)c1nc[nH]c1C(=O)NC1CCNCC1`, 20.5%. With `Cc1ccc(CC(=O)Nc2ccc(OC(F)F)c(Cl)c2)cc1C`, the inhibition is 15.9%. For the compound `O=C(CCCn1c(=O)[nH]c2cc(Cl)ccc2c1=O)NCCN1CCN(c2ccccc2)CC1`, the inhibition is 9.17%.

Regarding `CN(C)/C=C(/C(=O)c1ccccc1Cl)S(C)(=O)=O`, the inhibition is -2.89%. The value for `Cc1cc2oc(=O)cc(CN3CCN(Cc4ccccc4)CC3)c2cc1C` was -23.1%; that for `O=C(NNc1ccccc1Cl)C(O)(c1cccc(C(F)(F)F)c1)c1cccc(C(F)(F)F)c1` was 94.5% (active); that for `Cc1nnc(NC(=O)c2ccc3nccnc3c2)s1` was 6.88%.

For orientation: inhibition means the change of the read-out against control, counted positive when it falls.
